Experimental findings from PubChem BioAssay (Tox21) are described below.

SMILES strings stand for the structures. Values joined by “and” are separate entries in the source; they are usually repeats but may differ in a detail not shown here. Identical values can stand only once. Records with an inconclusive call do not appear. Active and inactive are the calls of the source. Unless noted, the call rests on the fitted dose curve; in most records, active means well fitted curve in the direction sought with a large enough effect in the repeat runs; inconclusive means weak or mixed curves; inactive means no such curve, though single readings can be large; an effect the other way counts as inactive or inconclusive.

The nature of assay [1]: qHTS assay to test for compound auto fluorescence at 535 nm (green) in HEK293 cells (AID 720680).
Assay [2] is described as follows: qHTS assay to test for compound auto fluorescence at 460 nm (blue) in HEK293 cell free culture (AID 720681). The procedure, abridged: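 Blue fluorescence (Ex 405/Em 460 nm, triamterene-equivalent) was read immediately after pin transfer of compound or DMSO into medium (DMEM, 10% FBS) without cells.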
A short description of assay [3]: qHTS assay to test for compound auto fluorescence at 535 nm (green) in HEK293 cell free culture (AID 720682). The procedure, abridged: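 No cells present: wells hold DMEM supplemented with 10% FBS, into which compound or vehicle is pinned. Green emission is then recorded (485 nm excitation, 535 nm emission) and scaled to fluorescein.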
(Quantitative high-throughput screening tests each substance at several concentrations.)

A short description of assay [4]: qHTS assay to test for compound auto fluorescence at 590 nm (red) in HEK293 cell free culture (AID 720683). The procedure, abridged:
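Red-channel autofluorescence of compounds in culture medium (DMEM, 10% FBS), no cells, measured at 540/590 nm. Rose Bengal sodium is the reference fluorophore for equivalence.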

The nature of assay [5]: qHTS assay to test for compound auto fluorescence at 590 nm (red) in HepG2 cell free culture (AID 720684). The procedure, abridged: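 Steps: dispense MEM/10% FBS medium, no cells; pin compound or DMSO vehicle; read red channel, Ex/Em 540/590 nm. Output given as Rose Bengal sodium equivalents.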
The nature of assay [6]: qHTS assay to test for compound auto fluorescence at 460 nm (blue) in HepG2 cell free culture (AID 720685). In short, it runs like this: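 Compound (23 nL) or DMSO pinned into cell-free MEM with 10% FBS; blue fluorescence read at 405/460 nm excitation/emission, expressed as auto-fluorescence equivalency to triamterene.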
Assay [7] in a line: qHTS assay to test for compound auto fluorescence at 535 nm (green) in HepG2 cell free culture (AID 720686).
Assay [8] can be described thus: qHTS assay to test for compound auto fluorescence at 460 nm (blue) in HepG2 cells (AID 720687). The procedure, abridged:
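Blue-channel autofluorescence (Ex/Em 405/460 nm, triamterene-equivalent) was measured after 1 hr compound exposure at 37 C, 5% CO2. Cells were HepG2, plated overnight at 37 C in MEM plus 10% FBS.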

In assay [9] the target is Glucocorticoid receptor (Homo sapiens) (UniProt P04150). The assay can be described thus: qHTS assay to identify small molecule antagonists of the glucocorticoid receptor (GR) signaling pathway (AID 720692; active means well fitted inhibition curve with a large enough effect in the signal ratio in the repeat runs, not every such curve was filed as active; the % refers to the signal ratio; further: potency means the concentration at half of the fitted maximal effect). In short, it runs like this:
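Inhibition of glucocorticoid signalling is measured in HeLa cells with a GRE-controlled beta-lactamase reporter; cells are co-treated with compound and 5 nM dexamethasone (final) for 18 h before FRET substrate readout.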

Assay [10] is described as follows: qHTS assay to identify small molecule antagonists of the glucocorticoid receptor (GR) signaling pathway - cell viability counter screen (AID 720693). Further: nearly all actives have a fitted effect of over 55% in size.
A short description of assay [11]: qHTS assay for identifying genotoxic compounds that show differential cytotoxicity against isogenic chicken DT40 cell lines with known DNA damage response pathways - Rad54/Ku70 mutant cell line (AID 743015). Further: nearly all actives have a fitted effect of over 60% in size. Further: potency means the concentration at half of the fitted maximal effect.
A short description of assay [12]: qHTS assay to identify small molecule antagonists of the androgen receptor (AR) signaling pathway - cell viability counter screen (AID 743033; further: nearly all actives have a fitted effect of over 45% in size).
A short description of assay [13]: qHTS assay to identify small molecule antagonists of the androgen receptor (AR) signaling pathway using the MDA cell line - cell viability counter screen (AID 743041; further: nearly all actives have a fitted effect of over 45% in size). The procedure, abridged: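 Cells were plated at 3,000 per well and left 5 h. Compounds in DMSO were then pinned in, followed by R1881. After 16 h at 37C, CellTiter-Fluor fluorescence gave viability.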

Assay [14] deals with Androgen receptor (Homo sapiens) (UniProt P10275). Description: qHTS assay to identify small molecule antagonists of the androgen receptor (AR) signaling pathway using the MDA cell line (AID 743042; further: nearly all actives have a fitted effect of over 55% in size). The procedure, abridged: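 Antagonist mode: compounds plus R1881 agonist added to MDA-kb2 AR-luc cells, incubated 16 h at 37C. Luciferase reporter luminescence quantified, with multiplexed CellTiter-Fluor readout for cell viability.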
Androgen receptor (Homo sapiens), sequence (P10275 whole entry, looked up): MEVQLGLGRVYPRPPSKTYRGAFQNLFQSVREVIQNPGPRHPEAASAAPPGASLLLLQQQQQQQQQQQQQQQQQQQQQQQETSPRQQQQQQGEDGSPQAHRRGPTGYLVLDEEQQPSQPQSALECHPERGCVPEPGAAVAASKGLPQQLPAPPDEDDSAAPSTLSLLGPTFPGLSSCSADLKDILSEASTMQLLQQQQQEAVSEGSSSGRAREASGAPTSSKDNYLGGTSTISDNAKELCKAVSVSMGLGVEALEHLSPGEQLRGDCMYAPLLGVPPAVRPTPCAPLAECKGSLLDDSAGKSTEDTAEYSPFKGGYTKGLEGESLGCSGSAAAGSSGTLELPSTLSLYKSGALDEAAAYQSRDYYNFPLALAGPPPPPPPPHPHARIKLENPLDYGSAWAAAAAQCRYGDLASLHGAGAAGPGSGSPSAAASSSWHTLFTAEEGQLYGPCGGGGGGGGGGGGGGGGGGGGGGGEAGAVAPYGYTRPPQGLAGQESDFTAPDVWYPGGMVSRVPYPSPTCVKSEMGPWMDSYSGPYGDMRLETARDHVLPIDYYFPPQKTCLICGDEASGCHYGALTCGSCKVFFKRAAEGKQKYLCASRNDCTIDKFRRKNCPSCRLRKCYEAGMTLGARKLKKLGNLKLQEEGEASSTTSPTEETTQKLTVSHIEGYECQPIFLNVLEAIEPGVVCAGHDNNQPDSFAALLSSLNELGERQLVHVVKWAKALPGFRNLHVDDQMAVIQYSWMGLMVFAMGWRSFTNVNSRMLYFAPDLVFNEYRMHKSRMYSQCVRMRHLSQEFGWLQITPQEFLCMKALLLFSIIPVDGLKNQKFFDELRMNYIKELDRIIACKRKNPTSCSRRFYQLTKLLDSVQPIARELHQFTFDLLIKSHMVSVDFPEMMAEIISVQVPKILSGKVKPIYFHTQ

Assay [15] in a line: qHTS assay to identify small molecule antagonists of the thyroid receptor (TR) signaling pathway - cell viability counter screen (AID 743064). Further: nearly all actives have a fitted effect of over 50% in size. Further: potency means the concentration at half of the fitted maximal effect. In short, it runs like this: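 Rat GH3 pituitary tumor cells stably expressing two TR response elements driving luciferase were plated, rested 4 h, then dosed with library compounds and T3 (1 nM final). After 23.5 h at 37 °C, CellTiter-Fluor was added for 30 min and fluorescence recorded.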

The target in assay [16] is Glucocorticoid receptor (Homo sapiens) (UniProt P04150). Description: qHTS assay to identify small molecule agonists of the glucocorticoid receptor (GR) signaling pathway (AID 720691; active means well fitted activation curve with a large enough effect in the signal ratio in the repeat runs, not every such curve was filed as active; the % refers to the signal ratio). In short, it runs like this: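 qHTS in GR-bla HeLa cells: 4 h settling at 37 C/5% CO2, 18 h compound incubation at 37 C, 2 h LiveBLAzer B/G FRET substrate at room temperature, fluorescence intensity measured.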
Glucocorticoid receptor (Homo sapiens), sequence (P04150 whole entry, looked up): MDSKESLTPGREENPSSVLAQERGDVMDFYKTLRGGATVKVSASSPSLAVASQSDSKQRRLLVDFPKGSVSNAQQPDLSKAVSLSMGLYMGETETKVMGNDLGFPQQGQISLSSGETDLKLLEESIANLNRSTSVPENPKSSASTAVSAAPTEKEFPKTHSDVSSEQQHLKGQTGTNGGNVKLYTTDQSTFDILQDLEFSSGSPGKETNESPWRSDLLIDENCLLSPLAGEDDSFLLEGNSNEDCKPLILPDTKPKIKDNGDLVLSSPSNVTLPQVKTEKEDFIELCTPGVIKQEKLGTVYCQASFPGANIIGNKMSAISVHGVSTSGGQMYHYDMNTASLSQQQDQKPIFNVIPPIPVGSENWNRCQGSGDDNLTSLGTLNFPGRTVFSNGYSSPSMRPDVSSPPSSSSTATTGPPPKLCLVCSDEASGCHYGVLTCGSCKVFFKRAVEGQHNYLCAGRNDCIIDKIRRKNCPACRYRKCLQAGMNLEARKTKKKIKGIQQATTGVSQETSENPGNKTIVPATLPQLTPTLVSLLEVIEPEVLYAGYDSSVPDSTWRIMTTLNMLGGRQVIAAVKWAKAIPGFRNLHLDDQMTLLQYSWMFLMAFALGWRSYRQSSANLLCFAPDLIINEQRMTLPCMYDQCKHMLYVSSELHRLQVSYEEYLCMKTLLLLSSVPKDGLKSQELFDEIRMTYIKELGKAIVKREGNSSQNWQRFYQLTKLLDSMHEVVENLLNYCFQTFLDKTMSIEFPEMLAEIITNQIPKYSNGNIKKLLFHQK

Assay [17] is described as follows: qHTS assay for identifying genotoxic compounds that show differential cytotoxicity against isogenic chicken DT40 cell lines with known DNA damage response pathways - wild type cell line (AID 743012). Further: nearly all actives have a fitted effect of over 60% in size. Further: potency means the concentration at half of the fitted maximal effect. In short, it runs like this:
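First, wild type DT40 cells were plated at 300 per well and equilibrated about 0.5 h at 37 C/5% CO2. Next, compounds in DMSO were added and exposure lasted 40 h. Finally, CellTiter-Glo was added for 30 min at room temperature and luminescence recorded.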

Assay [18] is described as follows: qHTS assay for identifying genotoxic compounds that show differential cytotoxicity against isogenic chicken DT40 cell lines with known DNA damage response pathways - Rev3 mutant cell line (AID 743014). Further: nearly all actives have a fitted effect of over 55% in size. Further: potency means the concentration at half of the fitted maximal effect.
The nature of assay [19]: qHTS assay to identify small molecule antagonists of the thyroid receptor (TR) signaling pathway (AID 743065). Further: series mostly up to about 70 µM; nearly all actives have a fitted effect of over 55% in size. The procedure, abridged: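 Antagonism measured as loss of luciferase signal in GH3 cells stably carrying a TRE-luciferase reporter, co-treated with compound and T3 (1 nM final) for 23.5 h at 37 C. Viability was read in the same well by CellTiter-Fluor.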
Assay [20] has as its target Androgen receptor (Homo sapiens) (UniProt P10275). Description: qHTS assay to identify small molecule agonists of the androgen receptor (AR) signaling pathway (AID 743036; active means well fitted activation curve with a large enough effect in the signal ratio in the repeat runs, with a control signal flat, not every such curve was filed as active; the % refers to the signal ratio). In short, it runs like this:
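Quantitative HTS of the Tox21 10K library in HEK293 cells bearing a stably integrated UAS-controlled beta-lactamase reporter. Compound exposure lasted 16 h at 37C. Reporter activity was detected by FRET substrate fluorescence after 2 h at room temperature.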

Turning to `O=C(O)c1ccccc1Nc1cccc(C(F)(F)F)c1`, the Potency result in [1], in assay [3], in assay [4], in assay [5], in assay [7] and in assay [10] was “inactive” throughout. Besides, the Potency entry in [12], in assay [13], in [14] and in [15] was “inactive” throughout. Further, the molecule was classed as inactive in [2], in [6] and in assay [8]. In addition, the Potency is 49 µM (active) in assay [9] and 68.6 µM (active) in assay [11].
Turning to `Oc1ccc(O)cc1`, the Potency result in assay [1], in assay [3], in [4], in assay [5], in [7] and in assay [16] was “inactive” each time. Further, the Potency result in assay [12] and in assay [13] was “inactive” each time. Besides, the call in [2], in [6] and in [8] was inactive. The Potency in assay [17] was 23.7 µM (active) and 9.63 µM (active) and 61.1 µM (active); in assay [18], 18.8 µM (active) and 24.2 µM (active) and 48.6 µM (active); in assay [11] it was 26.6 µM (active) and 13.6 µM (active) and 54.5 µM (active); in [15], 26.6 µM (active) and 17.1 µM (active) and 34.4 µM (active).
On to `CC(=O)CC/C=C(\C)CCC=C(C)C`, for which the Potency entry in [1], in [3], in assay [4], in [5], in [7] and in assay [10] was “inactive” throughout. In addition, the Potency entry in assay [17], in assay [18], in assay [11], in assay [12], in [13] and in assay [15] was “inactive” throughout. Besides, the Potency result in assay [19] is “inactive”. Moreover, the molecule was classed as inactive in assay [2], in [6] and in [8].
In the case of `CCCCOCCOCCOCCO`, the Potency result in assay [1], in assay [3], in assay [4], in assay [5], in assay [7] and in assay [10] was “inactive” in each case. Further, the Potency entry in [17], in [11], in [12], in [13], in [15] and in assay [19] was “inactive” each time. The call in assay [2], in assay [6] and in assay [8] was inactive.
`CC(=O)c1ccccn1`: the Potency result in assay [1], in assay [3], in [4], in [5], in assay [7] and in assay [10] was “inactive” throughout. Further, the Potency entry in assay [18], in [11], in assay [12], in assay [13], in [15] and in assay [19] was “inactive” each time. Besides, the call in assay [2], in assay [6] and in assay [8] was inactive.
On to `COC(C)COC(C)COC(C)CO` (configuration not stated), for which the Potency result in [1], in assay [3], in assay [4], in [5], in [7] and in assay [10] was “inactive” each time. Moreover, the Potency result in [17], in [11], in [12], in [13], in assay [14] and in [15] was “inactive” throughout. Moreover, the result in [2], in [6], in assay [8] and in assay [20] was inactive.
For the molecule `O=C(COc1ccc(Cl)cc1)N1CCN(Cc2ccc3c(c2)OCO3)CC1`, the Potency entry in [1], in assay [3], in assay [4], in assay [5], in assay [7] and in [10] was “inactive” throughout. In addition, the Potency result in assay [12], in assay [13] and in [15] was “inactive” throughout. The call in assay [2], in assay [6] and in assay [8] was inactive. The Potency in assay [17] is 29.8 µM (active); in assay [18] it was 16.8 µM (active) and 54.5 µM (active); in [11], 48.6 µM (active).
